Bioassay records (PubChem)
The list is not random: actives were taken first. Their share in the collection is about 7.4%.
SNCA expr inh = SNCA gene expression inhibition | HEK-293 SNCA-luciferase knock-in, luminescence, 24 h | Potency, µM (top dose mostly 57.2 µM), without a hit: top-dose activity change, negative = inhibition, most hits filed as inhibitors | 140,000 compounds, 0.17% hits | AID 1671194;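 note: plate controls were DMSO cells for no effect and cell-free wells for full effect; nearly all actives have a fitted effect of over 45% in size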
NIH3T3 tox = cytotoxic compounds in NIH 3T3 cells; NIH 3T3 viability, CellTiter-Glo ATP luminescence, 48-72 h; 94,000 compounds, 4.3% hits; Potency, µM (doses to about 96.7 µM), for the others: top-dose activity change, negative = cytotoxicity, most hits filed as inhibitors; note: nearly all actives have a fitted effect of over 55% in size
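Cells were seeded at 400 per well, treated with pin-transferred compound, and kept 48 or 72 hr at 37 °C before CellTiter-Glo addition and luminescence imaging of cellular ATP.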
SNCA viab count = counter-screen for SNCA expression inhibitors: cell viability; 150,000 compounds, 0.12% hits; Potency, µM (top dose mostly 57.1 µM), inactives show at the top dose activity change, negative = cytotoxicity, most hits filed as cytotoxic; HEK-293-SNCA-luc viability, GF-AFC fluorescence, 24 h;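 note: 0% = DMSO-treated cells and -100% = medium-only wells without cells; nearly all actives have a fitted effect of over 30% in size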
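HEK-293-SNCA-luc cells (1500/well) plated 24 h, then exposed 24 h to a dilution series; GF-AFC added 30 min at 37C, fluorescence 405/540 nm; normalised to medium-only and DMSO wells, Hill fit.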
FLuc inh = Photinus pyralis luciferase inhibition. P08659. purified P. pyralis luciferase, luminescence, biochemical. Potency, µM (series often up to 115 µM), usual class: inhibitors. 76,000 compounds, 2.5% hits; note: nearly all actives have a fitted effect of over 65% in size
Target sequence (P08659 whole entry, looked up): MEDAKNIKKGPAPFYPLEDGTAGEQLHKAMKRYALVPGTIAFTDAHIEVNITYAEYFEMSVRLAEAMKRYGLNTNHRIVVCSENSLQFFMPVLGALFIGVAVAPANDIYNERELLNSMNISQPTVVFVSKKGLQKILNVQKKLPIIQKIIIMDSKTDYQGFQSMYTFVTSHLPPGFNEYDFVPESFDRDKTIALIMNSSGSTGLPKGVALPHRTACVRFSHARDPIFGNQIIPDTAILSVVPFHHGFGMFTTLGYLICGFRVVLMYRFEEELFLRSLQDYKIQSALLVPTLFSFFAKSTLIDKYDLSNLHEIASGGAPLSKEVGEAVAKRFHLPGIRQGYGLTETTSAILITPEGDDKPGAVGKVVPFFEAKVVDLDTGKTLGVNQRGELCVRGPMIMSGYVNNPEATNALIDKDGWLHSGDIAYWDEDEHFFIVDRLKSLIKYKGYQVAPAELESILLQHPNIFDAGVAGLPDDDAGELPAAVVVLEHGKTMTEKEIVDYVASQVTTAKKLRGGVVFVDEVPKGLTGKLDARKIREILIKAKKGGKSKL
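Biochemical qHTS: compound (6-point titration) added to 10uM D-luciferin plus 10uM ATP in Tris acetate pH 7.5 buffer with Mg, Tween-20 and BSA, then purified enzyme at 10nM; light output imaged.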
HEK293 tox = cytotoxic compounds in HEK 293 cells; HEK 293 viability, ATP luminescence (CellTiter-Glo), 48-72 h; Potency, µM (top dose mostly 115 µM), inactives show at the top dose activity change, negative = cytotoxicity, usual class: inhibitors; 94,000 compounds, 6.6% hits; AID 1345083; note: nearly all actives have a fitted effect of over 60% in size
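Viability of HEK 293 cells, plated at 250 cells/well, was judged by cellular ATP after compound treatment for 48 or 72 hr. Luminescence was imaged 10 min after CellTiter-Glo addition at room temperature.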
NPR1 antag = antagonists of human natriuretic peptide receptor Npr1. Potency, µM (titrated, usually from 46.3 µM), inactives show top-dose activity change, negative = inhibition, actives largely listed as inhibitors. AID 1347048. 76,000 compounds, 1.6% hits. HEK293 hNpr1 GloSensor cGMP, ANP-stimulated luminescence; calls by dose curve; note: nearly all actives have a fitted effect of over 60% in size
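Compound pre-incubated 30 min at room temperature on GloSensor-loaded HEK293 cells stably carrying hNpr1 and the pGS-40F cGMP biosensor. Stimulation uses hNppA at 0.1 nM final; luminescence is taken at baseline and 20 min post-agonist.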
* = called active by the depositor; i = inactive; ? = inconclusive; . = no result shown; ! = a repeat was not active; [ ] = remark or other dose. Unless noted, calls come from the whole dose curve; as a rule, active = well fitted curve in the direction sought with a large enough effect; inconclusive = small, poorly fitted or top-dose-only effect, or another doubt; inactive = no such curve, though single readings can be large; an effect the other way counts as inactive or inconclusive. Unless noted, % is set by controls: 0 for no effect and ±100 for the full control effect; potency is the fitted concentration of half-maximal effect.

SMILES	SNCA expr inh	NIH3T3 tox	SNCA viab count	FLuc inh	HEK293 tox	NPR1 antag
Oc1cccc(-c2cc(-c3cccnc3)c3cncn3c2)c1	?	25µM*	-8%[87.6 µM]	?	56µM*	-27%[70.6 µM]
COc1ccc(-c2cc(-c3ccc(OC)nc3)cn3cncc23)cc1	5%[87.6 µM]	40µM*	-14%[87.6 µM]	i	89µM*	-12%[70.6 µM]
O=C(NCc1ccccc1F)c1cn2cc(-c3ccccc3)sc2n1	90%	i	-4%	.	i	.
c1ccc(Nc2cc3c(cn2)CN(Cc2ccc4[nH]ccc4c2)CCN3)cc1	-2%[87.6 µM]	28µM*	?	?	40µM*	-28%[70.6 µM]
CC#CCn1cc2c3c(cccc31)[C@H](CC(C)C)N[C@H](C(=O)NCCNC(C)=O)C2	-4%[87.6 µM]	?	-1%[87.6 µM]	i	100µM*	-2%[70.6 µM]
CCc1nc2c(c(-c3ccc(Cl)cc3)n1)CCN(Cc1ccc(C#N)cc1)CC2	-2%	?	-11%	i	40µM*	7%
CNC(=O)c1cc(-c2cnn(C)c2)cc2c1OCCN2Cc1cccnc1	33%[87.6 µM]	40µM*	-2%[87.6 µM]	i	i	2%[70.6 µM]
CNC(=O)CCn1ncc2cc(OCc3ccccc3-c3ccc(F)cc3OC)ccc21	-35%[87.6 µM]	?	-19%[87.6 µM]	?	?	?
COc1ccc(C(=O)NC2CCN(c3ccc4nnc(C5CC5)n4n3)C2)cc1 (stereo not given)	.	-18%	.	.	-19%	.
COC(=O)c1ccc2nc(CO[C@H]3CN(Cc4ccc(C(F)(F)F)cc4)C[C@H]3F)[nH]c2c1	-33%	?	-7%	i	50µM*	?
C=CCO[C@@H]1CCN2C(=O)c3cc(-c4ccccc4)ccc3NC(=O)[C@H]12	5%[87.6 µM]	-26%[174 µM]	14%[87.6 µM]	i	-26%[172 µM]	-9%[70.6 µM]
O=C(c1ccc(F)c(F)c1)N1CCN(c2cc(-c3ccc(Cl)cc3)[nH]n2)CC1	-15%	35µM*	3%	i	?	?
COCCN1C(=O)c2cccn2CC1CNC(=O)c1ccc(F)cc1 (stereo not given)	?	2%	-3%	i	-1%	0%
COCC(=O)NC1CCN(c2nccc(Nc3ccccc3OC)n2)CC1	15%	?	-7%	.	?	.
COCCN1C(=O)[C@@H]2C[C@@H](CN2Cc2ccc(OC)nc2)Oc2ccccc21	5%[87.6 µM]	-19%[138 µM]	10%[87.6 µM]	i	-12%[172 µM]	7%[70.6 µM]
OC1(c2csc(CN3CCc4ccccc4C3)n2)CCN(C2CCC2)CC1	?	100µM*	-12%[87.6 µM]	i	71µM*	4%[70.6 µM]
O=C(NCCc1ccccc1)N1CCC(CCc2nc(C3CCOCC3)no2)CC1	62%	?	1%	.	?	.
CNC(=O)c1cc(C2CC2)nc2c1c(C1CCCN1C(=O)c1ccc(OC)cc1)nn2C (stereo not given)	.	-16%	.	.	-4%	.
COc1cccc(NC(=O)c2ccc3c(c2)NC(C)(CNc2ccccc2)CO3)c1 (stereo not given)	?	28µM*	?	?	40µM*	?
c1cncc(-c2cc(-c3ccc4cn[nH]c4c3)cn3cncc23)c1	?	?	-9%[87.6 µM]	?	?	-12%[70.6 µM]
O=C(NC1CCCN(c2ccc3nnc(C4CC4)n3n2)C1)C1CC1 (stereo not given)	.	1%	.	.	-5%	.
Cc1nn(-c2ccccc2)c2c1C(C(C)C)N(C1CCN(C(=O)c3ccc(F)cc3)CC1)C2=O (stereo not given)	.	?	.	.	35µM*	.
CC(C)NC(=O)C[C@@H]1CCNC[C@@H]1Cc1cc(-c2ccc(C(C)(C)C)cc2)on1	-14%[87.6 µM]	35µM*	-11%[87.6 µM]	i	40µM*	4%[70.6 µM]
O=C(NCc1cccc(Cl)c1)c1cc(-c2ccsc2)c2nncn2n1	3%	-1%	1%	.	4%	.
CC#CCn1cc2c3c(cccc31)[C@H](CC(C)C)N[C@H](C(=O)NCc1ccccc1)C2	-32%[87.6 µM]	?	-18%[87.6 µM]	i	63µM*	-21%[70.6 µM]
SMILES	SNCA expr inh	NIH3T3 tox	SNCA viab count	FLuc inh	HEK293 tox	NPR1 antag
Cc1cccc(-c2cccc(CN3CCC(NC(=O)c4ccc(F)cc4)CC3)c2)c1	13%	?	-15%	.	?	.
CN1C[C@@H](NC(=O)c2ccc(C(C)(C)C)cc2)C[C@H]1c1nc(-c2ccncc2)no1	-3%[87.6 µM]	?	0%[87.6 µM]	?	71µM*	1%[70.6 µM]
CCc1noc(CC2CCOC3(CCN(S(=O)(=O)c4cc(F)ccc4C)CC3)C2)n1 (stereo not given)	35%	?	-1%	i	?	?
O=C(NC1CCN(c2cc(-c3ccccc3)[nH]n2)C1)c1ccsc1 (stereo not given)	0%	-15%	-10%	i	?	-7%
COc1ccccc1-c1cc(N2CCOCC2=O)c2cncn2c1	-6%[87.6 µM]	100µM*	-14%[87.6 µM]	i	-43%[172 µM]	-9%[70.6 µM]
CN(Cc1ccc(-c2ccccc2)cc1)Cc1nccs1	54%[87.6 µM]	?	-11%[87.6 µM]	45µM*	?	10µM*
COc1ccc([C@H]2C[C@@H](O)[C@@H](O)[C@@H]2NC(=O)c2cc3ccccc3s2)cc1	2%[87.6 µM]	?	-15%[87.6 µM]	i	79µM*	?
O=c1[nH]c(C2CCCN(Cc3ccc(-c4ccccc4)cc3)C2)nc2ccc(F)cc12 (stereo not given)	?	?	?	i	32µM*!	?
COc1ccc(-c2cc(C[C@H]3CNCC[C@H]3CC(=O)N3CCOCC3)no2)cc1	-3%[87.6 µM]	-17%[174 µM]	4%[87.6 µM]	i	-22%[172 µM]	-9%[70.6 µM]
CC(C)CNC(=O)[C@@H]1CCCN1c1nccc(Nc2ccccc2Cl)n1	?	?	-7%[12.5 µM]	.	?	.
Cn1ncc2c(C(=O)NC3CC3)cc(-c3ccc([S+](C)(=O)[O-])cc3)nc21	7%	-16%	-14%	.	-2%	.
CN1CCN(C(=O)C2CCN(c3ccnc4ccnn34)CC2)CC1	-2%[87.6 µM]	?	4%[87.6 µM]	.	-20%[172 µM]	.
COc1ccc(-c2cnc3n[nH]c(-c4ccc(F)cc4C)c3n2)cc1	27%[87.6 µM]	32µM*	-5%[87.6 µM]	i	45µM*	-1%[70.6 µM]
C#CCNC(=O)C1CCCN(Cc2cccc(-c3cccs3)c2)C1 (stereo not given)	-2%	?	-6%	.	?	.
C=CCn1cc2c3c(cccc31)[C@H](CC(C)C)N[C@H](C(=O)NC1CCCC1)C2	?	32µM*	-29%[87.6 µM]	i	40µM*	0%[70.6 µM]
